Experimental data taken from PubChem BioAssay (NCATS).
Inconclusive results are not listed. Calls of active or inactive are those of the source. The call rests on the fitted dose curve; in most records, active means well fitted inhibition curve with a large enough effect; inconclusive means small, poorly fitted or top-dose-only effect; inactive means flat fitted curve, though single readings scatter.

Each compound was assayed on HaCat (assay: Cytotoxic Profiling of Annotated Libraries Using Quantitative High-Throughput Screening (AID 1296008; further: nearly all actives have a fitted effect of over 60% in size)). Conditions: Five cell lines viability, CellTiter-Glo ATP luminescence, 48-72 h; max response: hits give low values.
Procedure, shortened: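 Cells exposed to compounds for 48 or 72 hr at 37 degrees Celsius. Viability read as ATP-coupled luminescence with CellTiter-Glo after 10 min at room temperature.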
On the % scale 0 is the no-effect control and ±100 the full control effect; potency means the concentration at half of the fitted maximal effect.

Row | SMILES | max response | Potency | outcome
1 | CCOC(=O)C1=C(C)NC(=S)NC1c1cccc(O)c1 (stereo not drawn) | -10% (inactive) |  | 
2 | CNC(=O)c1ccc(Nc2cc(Nc3ccccc3S(=O)(=O)C(C)C)c3cc[nH]c3n2)nc1 |  | 2.96 µM (active) | 
3 | Cc1cnc(NC(=O)Nc2cc(Br)c(C)cc2OC[C@@H]2CNCCO2)cn1 | 1.25% (inactive) |  | 
4 | C=C1C(=O)O[C@H]2[C@@H]1CCC(C)=CCC[C@@]1(C)O[C@@H]21 |  | 20.9 µM (active) | 
5 | COc1cc2c(cc1OC)[C@@H]1C(=O)c3ccc4c(c3O[C@@H]1CO2)C=CC(C)(C)O4 | -2.92% (inactive) |  | 
6 | c1cc(CN2CCCNCCNCCCNCC2)ccc1CN1CCCNCCNCCCNCC1 | -12.9% (inactive) |  | 
7 | N#CNC(=NCCCCCCOc1ccc(Cl)cc1)Nc1ccncc1 |  | 0.0209 µM (active) | 
8 | COc1cc2c(Nc3ccc(Cl)c(Cl)c3F)ncnc2cc1OCC1C[C@@H]2CN(C)C[C@H]2C1 | -106% (inactive) |  | 
9 | N#Cc1ccc(COC[C@H]2O[C@@H](n3c(NCc4ccc(Cl)c(Cl)c4)nc4c(N)ncnc43)[C@@H](O)[C@@H]2O)cc1 |  | 11.8 µM (active) | 
10 | COc1ccc(Nc2nccc(NCCO)n2)cc1 | 0.234% (inactive) |  | 
11 | CCOC(=O)[C@@H](N)Cc1ccc(-c2cc(O[C@H](c3ccc(Cl)cc3-n3ccc(C)n3)C(F)(F)F)nc(N)n2)cc1 | 1.01% (inactive) |  | inactive
12 | C[C@@H]1[C@H](C)CC[C@]2(C(=O)O)CC[C@]3(C)C(=CC[C@@H]4[C@@]5(C)C[C@@H](O)[C@H](O)[C@@](C)(CO)[C@H]5CC[C@]43C)[C@@H]12 | 2.03% (inactive) |  | 
